The list is not random: actives were taken first. Their share in the collection is about 2.8%.
IP6K1 inh – Primary qHTS assay for small molecule inhibitors of Inositol hexaphosphate kinase 1 (IP6K1); Inositol hexakisphosphate kinase 1 (Homo sapiens), Q92551; IP6K1 kinase, ADP-Glo luminescence, 2 h; active compounds read low; activity change, % (series mostly up to about 58 µM); 0.81% of 140,000 active; AID 1645851, 2021; in the data active = activity change below about -25%; also: % is scaled to controls: 0 for no effect and ±100 for the full control effect
Target sequence (Q92551 whole entry, looked up): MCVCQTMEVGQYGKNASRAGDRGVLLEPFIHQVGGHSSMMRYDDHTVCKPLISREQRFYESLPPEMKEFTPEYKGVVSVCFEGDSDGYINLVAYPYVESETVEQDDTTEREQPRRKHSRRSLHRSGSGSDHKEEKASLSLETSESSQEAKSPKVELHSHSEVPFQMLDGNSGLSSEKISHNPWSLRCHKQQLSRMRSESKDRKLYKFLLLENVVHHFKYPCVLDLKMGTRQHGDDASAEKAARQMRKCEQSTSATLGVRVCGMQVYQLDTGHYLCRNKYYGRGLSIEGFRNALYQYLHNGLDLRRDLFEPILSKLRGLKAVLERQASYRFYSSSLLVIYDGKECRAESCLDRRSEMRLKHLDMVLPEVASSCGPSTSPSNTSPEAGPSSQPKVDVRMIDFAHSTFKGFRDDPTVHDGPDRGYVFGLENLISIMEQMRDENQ
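ADP-Glo luminescence measures ADP made by human IP6K1 during a 2 h RT reaction with ATP/IP6 (mix at 1.3 mM/130 uM); top library doses 57.5 and 19.1 uM final.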
HEK293 viab – GF-AFC viability counterscreen for inhibitors of alpha-synuclein gene (SNCA) expression; HEK-293-SNCA-luc viability, GF-AFC fluorescence, 24 h; Potency, µM (highest dose often 57.1 µM), inactives show at the top dose activity change, negative = cytotoxicity, usual class: cytotoxic; 0.12% of 150,000 active; AID 1671193, 2021;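 also: potency is read from the fitted curve at half-maximal effect; 0% = DMSO-treated cells and -100% = medium-only wells without cells; nearly all actives have a fitted effect of over 30% in size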
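HEK-293-SNCA-luc cells (1500/well) plated 24 h, then exposed 24 h to a dilution series; GF-AFC added 30 min at 37C, fluorescence 405/540 nm; normalised to medium-only and DMSO wells, Hill fit.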
SNCA expr inhib – Primary qHTS assay for inhibitors of alpha-synuclein gene (SNCA) expression; 0.17% of 140,000 active; Potency, µM (titrated, usually from 57.2 µM), inactives show at the highest dose activity change, negative = inhibition, most hits filed as inhibitors; HEK-293 SNCA-luciferase knock-in, luminescence, 24 h;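 also: potency is read from the fitted curve at half-maximal effect; plate controls were DMSO cells for no effect and cell-free wells for full effect; nearly all actives have a fitted effect of over 45% in size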
KDM5B inhibitor – Primary screen for KDM5B Histone Demethylases FDH-coupled qHTS; Potency, µM (series often up to 57.7 µM), usual class: inhibitors; Lysine-specific demethylase 5B (Homo sapiens), Q9UGL1; KDM5B demethylase, FDH-coupled NADH fluorescence (FDH is formaldehyde dehydrogenase); AID 1347165, 2019; 2.6% of 220,000 active; also: potency is read from the fitted curve at half-maximal effect; 0% is about no effect; nearly all actives have a fitted effect of over 70% in size
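Inhibition is measured as reduced NADH fluorescence generation from FDH coupling to formaldehyde release. Truncated KDM5BΔAP at 200 nM final acts on H3K4me3 peptide (12.5 µM in substrate mix) in pH 7.5 HEPES buffer with Tween-20, 30 min, room temperature.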
Starred values were filed as active, the others as inactive; i = inactive; u = inconclusive; x = not tested or not shown; [ ] = dose if it differs, or a comment. Unless noted, calls follow the shape of the dose curve; as a rule, active = well fitted curve in the direction sought with a large enough effect; inconclusive = small, poorly fitted or top-dose-only effect, or another doubt; inactive = no such curve, though single readings can be large; an effect the other way counts as inactive or inconclusive.

SMILES | IP6K1 inh | HEK293 viab | SNCA expr inhib | KDM5B inhibitor
CN(Cc1ccccc1)C(=O)Cn1nc(-c2cccs2)c2ccccc2c1=O | x | x | x | i
O=C(O)Cn1ccc2cc(OCC3CCN(C(=O)OC4CCCC4)CC3)cnc21 | -2 | -11%[87.6 µM] | -22%[87.6 µM] | 35µM*
Cc1cc2cc(-c3c(C)noc3C)nc(N3CCN(c4ccccn4)CC3)c2o1 | -11 | -4%[87.6 µM] | -28%[87.6 µM] | 32µM*
COCCNC(=O)C(NC(=O)c1ccc(OC)cc1)C1CCN(C(=O)c2ccco2)CC1 (stereo unspecified) | 1 | -18% | 9% | i
c1ccc(CCN(Cc2ccccc2)[C@H]2C[C@H]3CCOC[C@@]3(c3ccccc3)C2)cc1 | 2 | x | x | x
O=C(NCc1ccco1)c1cc2ccccc2oc1=O | x | x | x | i
COCCNc1ncc(-c2ccc(F)cc2)c2c1OCC2 | -1 | -5%[87.6 µM] | 135%[87.6 µM] | 32µM*
O=C(c1ccccn1)N1CCCC2(C1)Nc1cccnc1NC2=NC1CCCC1 (stereo unspecified) | 0 | -14% | -14% | u
CCCc1noc(-c2ccn3c(CNC(=O)c4cccc(N(C)C)c4)nnc3c2)n1 | 6 | 7% | 85% | u
COc1cccc(Nc2ncc(-c3ccccc3)c3c2OCC3)c1 | 8 | 4%[87.6 µM] | 164%[87.6 µM] | 20µM*
COc1cc(F)ccc1-c1ccnc2nc(C3CCCCC3)nn12 | -1 | -8% | 9% | 28µM*
CN(CCNC(=O)c1cccnc1N1CC2CC(C1)[C@H]1CCCC(=O)N1C2)C1CCCCC1 (stereo partly specified) | 5 | -5% | -7% | 32µM*
O=[S+]([O-])(c1cccnc1)c1nnn2c1nc(N1CCOCC1)c1ccccc12 | 2 | 2% | 13% | i
Cc1ccc(NC(=O)c2cc3c(N4CCSCC4)nc(C)cn3n2)cc1 | 7 | -1% | -19% | 35µM*
Cc1ccc(-c2nnc(SCc3cccc(C#N)c3)o2)cc1 | -3 | -6% | 14% | i
CC1Oc2ccc(NC(=O)c3c(F)cccc3F)cc2CN(C2CCCc3ccccc32)C1=O (stereo unspecified) | 8 | -4% | 9% | i
COc1ccc(CC(=O)NC2CCN(c3nc4ncccc4o3)CC2)cc1 | -7 | 0% | 12% | 32µM*
O=C(NC1CC1)c1nc(-c2cccc(C(F)(F)F)c2)c2ccccn12 | 5 | -4% | 32% | u
Cc1ccc(-c2ccc3ncn(Cc4ccccn4)c(=O)c3n2)c(C)c1 | 4 | -6%[87.6 µM] | -3%[87.6 µM] | 32µM*
O=Cc1ccc(-c2ccc(F)cc2)cc1 | -12 | 6%[87.6 µM] | 38%[87.6 µM] | 89µM*
COC(=O)[C@@H]1Cc2ncn(Cc3ccc(Cl)cc3)c2CN1S(=O)(=O)c1ccc(OC)cc1 | 26 | -26% | -30% | i
CCn1nc(C)cc1C(=O)N1CCCC(CCC(=O)NCc2ccc(OC)cc2OC)C1 (stereo unspecified) | -4 | 2% | 72% | i
CC(C)n1c(CNC(=O)C[C@H]2NC(=O)c3ccccc3NC2=O)nc2ccccc21 | 1 | 1% | 11% | 28µM*
COc1ccc(-c2coc3c(C)c(O)ccc3c2=O)cc1 | x | x | x | i
COc1ccc(-c2cc3nc4c(c(=O)n3[nH]2)CN(C(=O)CCCc2c[nH]c3ccccc23)CC4)cc1 | 21 | -7% | u | u
SMILES | IP6K1 inh | HEK293 viab | SNCA expr inhib | KDM5B inhibitor
Cc1ccc(NC(=O)CCCc2nc(-c3ccco3)no2)cc1Cl | 11 | 5% | 8% | i
CN1CCOc2c(C(=O)NCc3cnn(C)c3)cc(-c3ccccc3)cc21 | -15 | -4%[87.6 µM] | -4%[87.6 µM] | 40µM*
CC1(COc2ccccc2)COc2ccc(C(=O)NCc3ccncc3)cc2N1 (stereo unspecified) | 13 | -14%[87.6 µM] | -17%[87.6 µM] | u
O=c1c2nc(-c3ccccc3C(F)(F)F)ccc2ncn1C1CC1 | 8 | 2%[87.6 µM] | 8%[87.6 µM] | i
NC(=O)COc1ccc(C(=O)N[C@@H]2CN(Cc3ccccn3)CCC[C@H]2O)cc1 | 9 | -1%[87.6 µM] | -28%[87.6 µM] | 32µM*
CN(C)C(=O)c1cc(-c2ccccc2F)cc2c1OCCN2Cc1cccnc1 | -18 | -13%[87.6 µM] | u | i
CS(=O)(=O)N1CCCC(c2nc(CCOc3ccc(F)cc3)no2)C1 (stereo unspecified) | -5 | -2% | 70% | i
O=C1NCc2ccccc2CC12CCCN(Cc1ccnc3ccccc13)C2 (stereo unspecified) | -2 | -3% | 10% | u
O=C1CC2(CCN(CC3CC3)CC2)Oc2ccccc21 | 9 | 1%[87.6 µM] | u | 32µM*
O=C(O)C1c2nc[nH]c2CCN1C(=O)CCCn1ccnc1 (stereo unspecified) | 3 | 3% | 23% | i
COCCNc1ccc(-c2noc([C@@H]3CCCN3C3CCOCC3)n2)cn1 | 13 | -7%[87.6 µM] | 2%[87.6 µM] | u
O=C1Nc2ccccc2C1CCO (stereo unspecified) | x | x | x | i
O=C(NC1CCCC1)c1cc(Cl)cc(Cl)c1 | x | x | x | i
Cc1ccc(/C=N/Nc2ccc(S(=O)(=O)Nc3ccccc3C(=O)O)cc2[N+](=O)[O-])o1 | x | x | x | i
O=C1CCC(CNC(=O)c2nc(-c3ccccc3)cc3[nH]ccc23)N1 (stereo unspecified) | -19 | 10%[87.6 µM] | 24%[87.6 µM] | 32µM*
CC(=O)Nc1ccc(-c2c(-c3cccc(C)c3)nn(-c3ccc(F)cc3)c2OC(C)=O)cc1 | -4 | 9% | -29% | 25µM*
O=C(NCc1ccco1)c1ccc2c(c1)CC(=O)N2Cc1cccc(F)c1 | -13 | 5% | 27% | i
COCCn1c(Cn2cnc(C(C)(C)C)c2)nnc1C1CC(N)C1 (stereo unspecified) | 11 | -2% | -21% | i
C[C@@H](NC(=O)c1ccc(Cl)cc1)c1c(-c2ccc(F)cc2)noc1C(=O)O | -23 | 7%[87.6 µM] | 13%[87.6 µM] | u
COCC(=O)N1CCN(Cc2ccccc2-c2ccc(C)c(Cl)c2)CC1 | -8 | 3%[12.5 µM] | -3% | x
Cc1ccc(Nc2nc(-c3cc4ccccc4oc3=O)cs2)cc1C | x | x | x | i
COc1ccc(-c2nc(-c3ccccc3)nc3c2CN(C(=O)N(C)C)CC3)cc1 | 3 | -11% | 14% | u
Cn1c2c(c3cc(F)ccc31)CN(C(=O)Nc1cccc(Cl)c1)CC2 | -2 | -3% | 0% | 32µM*

Source: PubChem
